# In PubChem BioAssay (NCATS):
# Inconclusive results are not listed. A call without a number means that no potency is given here. Values without a mark were called inactive. Active and inactive are the calls of the source. Calls come from the whole dose curve; as a rule, active = well fitted cell-killing curve with a large enough effect; inconclusive = small, poorly fitted or top-dose-only effect, or effect the other way; inactive = flat fitted curve, though single readings scatter.
# System: CAOV3
# Test: Primary qHTS to identify gynecologic anti-cancer compounds using libraries of approved drugs and bioactive compounds (AID 1345084); note: nearly all actives have a fitted effect of over 55% in size
# Conditions: Gynecologic cancer cell panel viability, ATPlite luminescence, 48 h; series mostly up to 57.5 µM
# From the text: National Center for Advancing Translational Sciences [NCATS] Assay Overview: Chemotherapeutic drug responses vary from cancer to cancer and from patient to patient. These variations could be caused by a number of factors including patient genomic background, tumor mutations, tumor heterogeneity, and aspects of drug treatment. Chemotherapeutic drug resistance is also a common issue and can lead to ineffective treatment and patient death. Here we have profiled the cell killing effects of thousands of compounds to characterize the responses in three gynecological cancers, identify cancer-selective compounds, and understand the diversity of responses to these compounds from pan-cancer suppressors to single cell line selective compounds. In this assay, we screened a 7,914 compound drug library that included approved drug and bioactive compounds in six ovarian, three cervical, and […] placental cancer cell lines using the ATPlite assay for cell viability. […] The cervical cancer cell lines included HeLa, Ca Ski, and C-33 A. The placental cancer cell lines included JEG-3. HEK 293T cells were used as the control cell line to determine the selectivity index. ATPlite is a luminescence based assay reliant on the conversion of a luciferase substrate to light in the presence of ATP. As a cytotoxic compound will suppress growth and decrease the number of cells, the concentration of ATP will decrease, and less light signal will be detected in the well.
# Assay Protocol Summary: 1,000 cells in 4 uL of media were dispensed into white, solid bottom 1536-well plates using a Multidrop Combi (Thermo Scientific). The Assay plates were incubated for 16 hours at 37 C with 5% CO2 in assay plates, followed by the addition of 23 nL of DMSO or drug dissolved in DMSO. Each compound was assayed in five concentrations (0.092, 0.46, 2.3, 11.5, and 57.5 uM), using the automated Wako 1536 Pin Tool workstation and incubated at 37 C with 5% CO2 48 hours. 4 uL of ATPlite, the ATP monitoring reagent, was then added to the each well of the assay plates using the Multidrop Combi reagent dispenser followed by incubation for 15 minutes at room temperature. The resulting luminescence was measured using the ViewLux plate reader.
# Potency is the fitted concentration of half-maximal effect.
Compound,Potency,"activity change, negative = cytotoxicity"
CCOc1ccccc1-n1c(C(C)N2CCN(C(=O)COc3ccc(Cl)cc3)CC2)nc2ccccc2c1=O (stereo not given),inactive,
CCc1[nH]c2ccc(OC)cc2c1CCN(C)C,inactive,
CCN1C[C@]2(COC)[C@H](O)C[C@H](OC)[C@]34[C@@H]5C[C@]6(O)[C@H](OC(=O)c7ccccc7)[C@@H]5[C@@](O)([C@H]([C@H](OC)[C@H]23)[C@@H]14)[C@@H](O)[C@@H]6OC,inactive,
CN1C(=O)c2ccccc2NC(=O)[C@]12O[C@@H]2c1ccccc1,inactive,
COC(=O)C1(C)CCC(O)C2(C)c3c(O)cc(C(C)C)cc3C(O)C(OC(C)=O)C12 (stereo not given),inactive,
CC(C)(C)c1cc(C(C)(C)C)c2c(c1)C(O)(C(F)(F)F)C(=O)O2 (stereo not given),inactive,
C=C1[C@@H]2CC[C@@]3(C)[C@H](c4ccoc4)OC(=O)C[C@]13O[C@H]1CC(=O)C(C)(C)[C@H](C(OC(C)=O)C(=O)OC)[C@]12C (stereo not given in full),inactive,
O=C1C[C@@H]2OCC=C3CN4CC[C@]56c7ccccc7N1[C@H]5[C@H]2[C@H]3C[C@H]46,inactive,
CC(C)C1(OO)C=C2C(=O)CC3C(C)(C(=O)O)CCCC3(C)C2CC1 (stereo not given),inactive,
COC(=O)N1CCN(C(=O)Cc2ccc(Cl)c(Cl)c2)[C@@H](CN2CCCC2)C1,inactive,
CC[C@H]1CN2CC[C@H]1C[C@H]2[C@H](O)c1ccnc2ccc(OC)cc12,inactive,
C=C(CO)C(=O)O[C@H]1C/C(C)=C/CC/C(CO)=C/[C@H]2OC(=O)C(=C)[C@H]12,inactive,
CC(C)(O)[C@H]1O[C@H]2CC[C@@]3(C)[C@@](O)(CC[C@H]4Cc5c([nH]c6ccccc56)[C@@]43C)C2=CC1=O,inactive,
C/C=C(\C)C(=O)OC1CC2C(C)(C)OC(=O)CC(OC(C)=O)C2(C)C2CC(OC(=O)C(C)C)C3(C)C(c4ccoc4)CC4OC43C12C (stereo not given),inactive,
COC1=CC(=O)O[C@@H](CCc2ccccc2)C1,inactive,
CN1C(=O)N(c2ccc(C#N)c(C(F)(F)F)c2)C(=O)[C@]1(CO)c1ccccc1,inactive,
CN(C)CCc1c[nH]c2ccc(CN3CCN(C)S3(=O)=O)cc12,inactive,
CCCSP(=O)(OCC)SCCC,inactive,
COc1cc(C)[nH]c(=O)c1CNC(=O)c1c(C)n([C@H](C)C2CCOCC2)c2ccccc12,inactive,
COC1CC(O[C@H]2CC[C@]3(C=O)C4CC[C@]5(C)[C@@H](C6=CC(=O)OC6)CC[C@]5(O)[C@@H]4CC[C@]3(O)C2)OC(C)C1O[C@@H]1O[C@H](CO)[C@@H](O)[C@H](O)[C@H]1O (stereo not given in full),501 nM (active),

Compound,Potency,"activity change, negative = cytotoxicity"
CCCCCCn1c(=O)c(C(=O)Nc2ccc(C(=O)OCCC)cc2)c(O)c2ccccc21,,20.9% [at 11.6 µM]
CCc1c(C(=O)C(N)=O)c2c(OCC(=O)OC)cccc2n1Cc1ccccc1,inactive,
COc1cc2c(cc1OC)[C@@]13CCN4CC5=CCO[C@H]6CC(=O)N2[C@H]1[C@H]6[C@H]5C[C@H]43,inactive,
CN1CCC[C@@H]1Cc1c[nH]c2ccc(Nc3ncccc3[N+](=O)[O-])cc12,inactive,
CC(=O)OC1CC(O)C(C)(C)C2CC(OC(C)=O)C3(C)C(CCC4(C)C(c5ccoc5)C(=O)C5OC543)C12C (stereo not given),inactive,
CN[C@H]1[C@H](O)[C@H](O[C@@H]2[C@@H](O)[C@H](O[C@H]3O[C@H]([C@H](C)O)[C@@H](O)[C@H](O)[C@H]3N)[C@@H](N)C[C@H]2N)OC[C@@]1(C)O,inactive,
Cc1cccc(NC(=O)N[C@@H]2N=C(c3ccccc3)c3ccccc3N(C)C2=O)c1,inactive,
C[C@@](O)(COc1ccc(C#N)cc1)C(=O)Nc1ccc(C#N)c(C(F)(F)F)c1,inactive,
COC1C(O)C(C)OC(OC2C(CO)O[C@@H](O[C@@H]3CC4CCC5C(CC[C@]6(C)[C@@H](C7=CC(=O)OC7)CC[C@]56O)[C@@]4(C)[C@H](O)C3)C(O)C2O)C1O (stereo not given in full),2820 nM (active),
CC1C/C=C/C(O)C(O)CC/C=C/c2cc(O)cc(O)c2C(=O)O1 (stereo not given),inactive,
CN1[C@H]2C[C@H](OC(=O)[C@H](CO)c3ccccc3)C[C@@H]1[C@@H](O)C2,inactive,
CC1=CC2/C=C(\C)CCC(O)C3OC(C)(C)OC3CC(=O)OC23C(=O)NC(CC(C)C)C3C1C (stereo not given),inactive,
C/C=C(\C)C(=O)O[C@H]1[C@H](OC(C)=O)[C@]2(CO)[C@H](O)[C@H](O)[C@]3(C)C(=CCC4[C@@]5(C)CC[C@H](O[C@@H]6O[C@H](C(=O)O)[C@@H](O)[C@H](O[C@@H]7OC[C@H](O)[C@H](O[C@@H]8OC[C@H](O)[C@H](O)[C@H]8O)[C@H]7O)[C@H]6O[C@@H]6O[C@H](CO)[C@@H](O)[C@H](O)[C@H]6O)C(C)(C)C5CC[C@]43C)[C@@H]2CC1(C)C (stereo not given in full),,0.059% [at 6.55 µM]
Cc1cn(C[C@H](N)C(=O)O)c(=O)n(Cc2cc(-c3ccccc3)sc2C(=O)O)c1=O,inactive,
CN1[C@@H]2CC[C@H]1CC(OC(=O)C1C=Nc3ccccc31)C2 (stereo not given in full),inactive,
CCC1NC(=O)C2C(Cl)C(Cl)CN2C(=O)C(C(C)O)NC(=O)CC(c2ccccc2)NC(=O)C(CO)NC1=O (stereo not given),inactive,
C/C=C(\C)C(=O)OC1C(C)OC(OC2C(C)OC(OC3CCC4(C)C(=CCC5C4CCC4(C)C(C(C)OC6OC(COC7OC(CO)C(O)C(O)C7O)C(O)C(O)C6O)CCC54O)C3)CC2OC)C(O)C1OC (stereo not given),,12.8% [at 11.6 µM]
C=C(C)[C@H]1O[C@H]2CC[C@@]3(C)[C@@](O)(CC[C@H]4[C@@H]5OC(C)(C)[C@H]6C[C@@H]7C(=C)Cc8c(Cl)cc9[nH]c(c5c9c8[C@@]76O)[C@@]43C)[C@]23O[C@@H]3[C@H]1O,inactive,
Clc1ccc(N2C[C@H]3CC[C@@H](C2)N3)nn1,inactive,
CC(C)=C1CC[C@]23CO[C@H](C2)[C@@](O)(C(=O)O)CCC13 (stereo not given in full),inactive,
